Out of some 220,000 compounds screened, about 16,000 (7.3%) were called active. Not shown: some 25% with an inconclusive outcome. For the sample, actives were picked, then their nearest neighbours and some compounds at random. Values without a mark were called inactive. Calls follow the shape of the dose curve; as a rule, active = well fitted inhibition curve with a large enough effect (not every such curve was filed as active); inconclusive = small, poorly fitted or top-dose-only effect, or another doubt; inactive = no such curve, though single readings can be large or run the other way.
molecular target: Aldehyde dehydrogenase 1A1 (Homo sapiens) (UniProt P00352); test: qHTS Assay for Inhibitors of Aldehyde Dehydrogenase 1 (ALDH1A1); settings: Purified ALDH1A1, NADH fluorescence, propionaldehyde substrate; series mostly up to 75.3 µM; activity, negative = inhibition: at the top concentration;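 as to activity, negative = inhibition: plate controls were no enzyme wells and a reference inhibitor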
Potency is read from the fitted curve at half-maximal effect.

Chain of Aldehyde dehydrogenase 1A1 (Homo sapiens) (P00352 whole entry, looked up): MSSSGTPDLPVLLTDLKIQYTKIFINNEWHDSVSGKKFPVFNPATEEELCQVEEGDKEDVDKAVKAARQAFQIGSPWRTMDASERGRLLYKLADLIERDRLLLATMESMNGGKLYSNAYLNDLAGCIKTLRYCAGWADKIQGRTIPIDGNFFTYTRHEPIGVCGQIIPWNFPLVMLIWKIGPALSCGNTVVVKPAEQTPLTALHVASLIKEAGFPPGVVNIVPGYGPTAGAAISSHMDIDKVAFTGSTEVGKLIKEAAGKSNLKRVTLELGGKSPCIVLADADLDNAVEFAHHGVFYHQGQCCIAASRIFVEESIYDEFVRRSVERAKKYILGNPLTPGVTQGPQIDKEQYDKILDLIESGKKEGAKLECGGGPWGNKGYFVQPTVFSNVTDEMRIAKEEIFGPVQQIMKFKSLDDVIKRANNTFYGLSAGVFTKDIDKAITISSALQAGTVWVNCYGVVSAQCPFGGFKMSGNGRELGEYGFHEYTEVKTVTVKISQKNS

SMILES | Potency | activity, negative = inhibition
CC(C)(C)c1nc(NCC2CCCO2)c2nnn(Cc3ccccc3)c2n1 (centres undefined) |  | 6.84%
O=C(NNC(=S)Nc1ccccc1)c1cccc(S(=O)(=O)N2CCOCC2)c1 | 28.2 µM (active) | 
CN(C)c1ccc(/C=C2\NC(=S)N(Cc3ccccc3)C2=O)cc1 | 11.2 µM (active) | 
COc1ccc(NC(=O)COc2ccc(C(=O)OCC(=O)N(C)C3CCS(=O)(=O)C3)cc2OC)cc1 (centres undefined) |  | -5.23%
CN(C)CCCN1C(=O)CSC1c1ccc([N+](=O)[O-])cc1 (centres undefined) |  | 4.08%
C#CCCOC(=O)N1C2=NC(C(=O)OC)=C(C(=O)OC)[C@@H]3N(C)c4ccc(OC)cc4[C@]23C[C@H]1C(=O)OC |  | 4.88% [at 13.5 µM]
O=C(CSCc1c(F)cccc1Cl)NCC1CCCO1 (centres undefined) |  | 2.6%
COc1ccc(-c2nc(-c3ccccc3)oc2Nc2ccc3ccccc3c2)cc1 |  | -9.62%
Cc1ccc(Oc2cc(NC(=O)CCCn3nc(C)c([N+](=O)[O-])c3C)cc([N+](=O)[O-])c2)cc1 |  | -9.52%
CC(=O)C1C(c2ccc(Cl)cc2)NC(=O)NC1(O)C(F)(F)F (centres undefined) |  | 8.56%
COc1ccc(C(=O)CSc2nnc(COc3ccccc3)n2Cc2ccco2)cc1 | 8.91 µM (active) | 
Cc1ccc(NC(=S)N(CCCN2CCCC2)Cc2cccn2Cc2ccc(Cl)cc2)cc1 |  | -3.32%
Cn1c(/C(C#N)=C2/CCCCCN2)nc2ccccc21 | 17.8 µM (active) | 
Cc1cc2oc(=O)cc(-c3ccccc3)c2c(C)c1-c1ccc(OC(F)(F)F)cc1 |  | -3.09%
O=C(Nc1ccc(CSc2ccccc2)cc1)c1ccc(CN2CCOCC2)cc1 |  | 5.45%
CC(C)Nc1nnc(SCC(=O)/C=C2\N(C)c3ccccc3C2(C)C)s1 |  | -2.25%
CCNC(=O)CC1C(=O)N(c2ccc(F)cc2)C(=O)N1Cc1cccs1 (centres undefined) |  | -3.81%
[O-][n+]1onc2c1CCc1[nH]c(-c3ccccc3)nc1-2 |  | 16.4%
O=C(CC1SCCNC1=O)Nc1ccc(Cl)c(Cl)c1 (centres undefined) |  | -1.94%
CCc1c(SCCC(=O)O)nc2ccccc2c1C |  | -7.58%
O=C(Nc1ccncc1)c1cc(-c2ccccn2)nc2ccc(Br)cc12 |  | 0.055%
CCn1cc(C(=O)NCCCN2CCCCCC2)c(=O)c2cc(S(=O)(=O)N3CCc4ccccc4C3)ccc21 | 7.94 µM (active) | 
O=C(NCC1CCN(Cc2ccccc2Cl)CC1)Nc1cccc(Cl)c1 |  | 3.46%
CCOc1c(CNCc2ccc(C(=O)O)cc2)cccc1OC |  | 4.84%
CCCOc1ccc(C(=O)NCCc2ccccc2)cc1 |  | -1.06%

SMILES | Potency | activity, negative = inhibition
O=[N+]([O-])/C(N=Nc1ccccc1)=N\Nc1ccccc1 | 14.1 µM (active) | 
O=C(/C=C/c1ccc(N2CCOCC2)cc1)c1ccccc1 | 31.6 µM (active) | 
CCOC(=O)CN(C)Cc1c[nH]c2ccccc12 | 22.4 µM (active) | 
CS(=O)(=O)N(Cc1ccccc1Cl)c1ccc(C(=O)NCc2cccnc2)cc1 |  | -5.16%
CC(=O)Nc1cccc(C(=O)Nc2nc(C)cs2)c1 |  | -0.569%
COC(=O)C1=C(C(=O)OC)[C@@H]2N(C)c3ccccc3[C@@]23C[C@@H](C(=O)OC)N(C(=O)c2ccco2)C3=N1 |  | 11.6% [at 13.5 µM]
COC(=O)COc1ccc(C2NC(=O)NC(C)=C2C(=O)NCc2ccccc2)cc1OC (centres undefined) |  | 19.6%
Cc1cccc(-n2c(Cc3cc(=O)[nH]c(=O)[nH]3)nnc2SCC(=O)Nc2cccc(C(F)(F)F)c2)c1 |  | -2.03%
CCOc1ccc(NS(=O)(=O)c2ccc(C)c(C(N)=O)c2)cc1 |  | 10.6%
CC[C@H](C)[C@@H](C(=O)N1CCNCC1)n1cc([C@@H](N)Cc2ccc(O)cc2)nn1 |  | -2.81%
CN(C)/C=C/C(=O)c1cnc2sccn2c1=O |  | 6.38%
CC(C)(C)NC(=O)NC(=O)COC(=O)CCC1CCCCC1 |  | -5.33%
O=C(CCN1C(=O)c2ccncc2C1=O)Nc1cc(F)ccc1F |  | 1.86%
COC(=O)NNC1=CC(=O)CC(C)(C)C1 |  | 1.03%
CC1CCN(S(=O)(=O)c2ccc3ncn(CC(=O)N(C)C4CCCCC4)c(=O)c3c2)CC1 |  | -1.32%
Cc1cc(C(F)(F)F)c(C#N)c(SCC(=O)NC2CC2)n1 |  | 10.4%
COC(=O)C1=C(C(=O)OC)[C@@H]2N(C)c3ccccc3[C@@]23C[C@@H](C(=O)OC)N(C(C)=O)C3=N1 |  | 3.72% [at 13.5 µM]
Cc1ccc(CN(C)CC(=O)Nc2cccc([N+](=O)[O-])c2)o1 |  | -12.7%
Cc1ccc(S(=O)(=O)/N=S(\C)C(C)C)cc1 (centres undefined) |  | 13.2%
COCCN1C(=O)N[C@@H](CCc2ccccc2)[C@H](C(C)=O)[C@H]1C |  | 3.4% [at 13.5 µM]
CC1(C)CC(=O)C=C(N2CCOCC2)C1 |  | -1.31%
O=C(c1ccc(S(=O)(=O)N2CCOCC2)cc1)N1CCN(c2ccccc2)CC1 |  | 2.43%
Oc1ccccc1C=NC1CCCCC1N=Cc1ccccc1O (centres undefined) |  | 11%
CCC(=O)Nc1cccc(NC(=O)CSc2nnc(-c3ccc(NS(C)(=O)=O)cc3)n2C)c1 |  | 5.23%
Cc1ccc(NC(=O)c2oc(=O)c3ccccc3c2-c2ccccc2)c(C)c1 |  | -15.4%

SMILES | Potency | activity, negative = inhibition
CCOC(=O)C1C(=O)NCC1c1ccccc1 (centres undefined) |  | 6.09%
Cn1c(=O)c2c(nc(N/N=C/c3cccs3)n2Cc2ccc(Br)cc2)n(C)c1=O |  | -4.65%
C[C@H]1Cc2c(COc3ccccc3)nc3c(c2CO1)CN(C(=O)Nc1cccc(C#N)c1)CC3 |  | -13.5% [at 13.5 µM]
CCN(CC)C(=O)c1sc(NC(=O)c2ccco2)c(C#N)c1C |  | 2.09%
Cn1c(CCCOc2ccc(Cl)cc2Cl)n[nH]c1=S |  | 9.75%
CC(C)OC(=O)CN1CCN(c2ccc(Cl)cc2)CC1 |  | -2.07%
CC(=O)c1ccc(NC(=S)N(Cc2ccccc2)C(C)C2CC2)cc1 (centres undefined) |  | -15.7%
COC(=O)c1ccc(NC(=O)C(C)N2C(=O)c3ccccc3C2=O)cc1 (centres undefined) |  | 3.93%
Cc1cc(C(=O)OC(C)C(=O)Nc2cccc(S(=O)(=O)N3CCOCC3)c2)c(C)o1 (centres undefined) |  | -9.99%
CCCCC(CC)CNC(=O)CCCCn1c(=O)[nH]c2ccsc2c1=O (centres undefined) |  | 0.924%
COCCCNC(=O)c1ccc(CNS(=O)(=O)c2ccc(NC(C)=O)cc2)cc1 | 4.47 µM (active) | 
COc1ccc(OCC(=O)NCCc2ccc(S(N)(=O)=O)cc2)cc1 |  | 38.9%
CC1(C)NC(=O)N(CCOc2cccc(Oc3ccccc3)c2)C1=O |  | -11.9%
COC(=O)c1ccc(/C=N/OCC(=O)Nc2cc(F)ccc2F)cc1 |  | -9.21%
N#C/C(=C1/CCCN1)c1ccccn1 |  | 1.35%
CCN(CC)CCN(C(=O)c1cccc([N+](=O)[O-])c1)c1nc2ccc(OC)cc2s1 |  | -6.76%
CCOC(=O)c1[nH]ncc1CN1CCCC(C(=O)c2ccc(OC)cc2C)C1 (centres undefined) |  | 5.87%
CC(C)(C)c1ccc(/C=C2\Oc3c(ccc(O)c3CN3CCN(CCO)CC3)C2=O)cc1 |  | -12.5%
CCCCC/C=C\C[C@H](O)/C=C/C=C/C=C/[C@@H](O)CCCC(=O)O |  | 2%
COC(=O)C1=C(C(=O)OC)[C@@H]2Nc3ccccc3[C@@]23C[C@@H](C(=O)OC)N(S(=O)(=O)c2ccc([N+](=O)[O-])cc2)C3=N1 |  | -1.68% [at 13.5 µM]
Cc1c(O)cc(O)c2c(=O)c(-c3ccc(O)cc3)coc12 | 25.1 µM (active) | 
O=C(COC(=O)c1ccccc1C(=O)N1CCN(c2ccccc2)CC1)NCc1ccccc1 |  | 11.5%
COC(=O)C1=C(C)N(C)C(=S)NC1c1cc(OC)ccc1OC (centres undefined) |  | 5.5%
CCn1c(-c2cccnc2Cl)nc2cc(C)c(C)cc21 |  | -3.53%
CN(C)CCCN(C(=O)COc1ccccc1)c1nc2c(Cl)cccc2s1 |  | 2.64%

SMILES | Potency | activity, negative = inhibition
CC(c1ccco1)N(C(=O)c1ccc(S(=O)(=O)N2CCCCC2)cc1)c1ccccn1 (centres undefined) | 12.6 µM (active) | 
COc1ccc(CC(NC(C)=O)C(=O)NC2CCN(C(=O)C3CC3)CC2)cc1OC (centres undefined) |  | 5.16%
O=C(NCc1ccc2c(c1)OCO2)C1CCCN(S(=O)(=O)c2cccs2)C1 (centres undefined) |  | -11.1%
Cc1ccc(C)c(NC(CC(=O)c2ccccc2)C(=O)OCC(=O)c2cccs2)c1 (centres undefined) | 7.08 µM (active) | 
COc1ccc(-c2nnn(Cc3nc(N)nc(N4CCCCC4)n3)n2)cc1 | 0.562 µM (active) | 
CCOc1ccc(S(=O)(=O)Nc2ccc(S(=O)(=O)Nc3cc(OC)ccc3OC)cc2)cc1 | 10 µM (active) | 
CC1=C(C(N)=O)C(c2sccc2C)n2nnnc2N1 (centres undefined) | 20 µM (active) | 
Cc1ccc(S(=O)(=O)N2CCC(C(=O)N[C@@H](C)C(=O)NCc3ccco3)CC2)cc1 |  | 2.42%
O=C(CSc1ncccn1)NCCc1ccccc1 |  | 0.944%
COc1cccc(-n2c(SCC(=O)NC3CCCCC3)nc3n[nH]c(C)c3c2=N)c1 | 20 µM (active) | 
O=C(c1cccc(F)c1)N1CCN(c2ccc([N+](=O)[O-])c(N3CCCCC3)c2)CC1 | 8.91 µM (active) | 
FC(F)(F)c1cc(-c2ccco2)nc(N2CCOCC2)n1 |  | 0.194%
Cc1[nH]n(C)c(=O)c1N=Nc1ccc(S(C)(=O)=O)cc1 |  | 7.33%
Cc1ccc2cc(C)c(N3CCC(C)CC3)nc2c1 |  | 2.97%
O=C(CCc1ccccc1)Nc1nn[nH]n1 |  | -3.34%
Cc1ccc(Nc2c3c(nc4ccccc24)CCC3)cc1 |  | 0.124%
CCc1ccccc1NC(=O)c1cccs1 | 25.1 µM (active) | 
Cc1cc(C)n(-c2ccc(C(=O)O)cc2[N+](=O)[O-])n1 |  | -4.66%
O=C(CC1C(=O)NCCN1CC(c1ccccc1)c1ccccc1)NCCc1cn[nH]c1 (centres undefined) | 14.1 µM (active) | 
Cc1nn(C)c(C)c1CN(C(=O)CCc1nnc(Cc2c[nH]c3ccccc23)o1)C(C)C |  | 17%
COc1ccc(Nc2nc(N)nc(CSC(=S)N3CCC(C)CC3)n2)cc1 | 3.16 µM (active) | 
CN1CCN(C(=O)C2=C[C@H](c3ccc4c(c3)OCO4)C[C@H](OCc3ccc(CO)cc3)O2)CC1 |  | -2.84%
CCN(CCn1cccn1)Cc1nc(-c2ccc(C(=O)OC)cc2)no1 |  | 5.91%
CNC(=O)c1[nH]cnc1C(=O)N[C@@H](CC(C)C)C(=O)OCc1ccccc1 |  | 4.76%
